Several values for one entry are separate records, joined by “and”; a condition that tells them apart may be missing. Equal entries are not always repeated. This is part of a sample that, as a whole, favours compounds with a hit. Of some 83,000 tested, about 20% had one in any assay.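 Values shown are percent growth following 48 h exposure of cells in 96-well plates to a single concentration of compound; below 10 was considered active.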 Values without a mark were called inactive. Activity calls are given as the source filed them.
What follows are compounds tested on HL-60(TB) leukemia (assay: NCI-60 one-dose screen, 48 h (100 = growth as untreated, 0 = no growth, -100 = all killed)). Conditions: 10 µM.
Description: Growth inhibition of the HL-60(TB) human tumor cell line is measured as a screen for anti-cancer activity. Cells are grown in 96 well plates and exposed to the test compound for 48 hours. Compounds are tested at a single concentration, which is 10^-5 M for most compounds. The reported endpoint is percent growth (GI% or GIPRCNT), where numbers from 0 - 100% represent growth inhibition, and numbers from -100% - 0 represent cell death. For example, a value of 40 represents 60% growth inhibition. A value of 0 means no net growth occurred over the course of the experiment. A value of -40 indicates 40% of cells at the beginning of the experiment died by the end of the experiment. A value of -100 means all cells are dead at the end of the experiment.
NCI-60 Human Tumor Cell Lines Screen was performed using the standard one-dose NCI protocol, which is described in more detail at https://dtp.cancer.gov/discovery_development/nci-60/default.htm.
Compounds with GIPRCNT values below 10 were considered active. Activity score was based on GIPRCNT using the following formula: […]
Score is 0 for GIPRCNT values of 100 or above, 50 for GIPRCNT values of 0, and 100 for GIPRCNT values of -100.

Question: Which growth does the source give for `S=c1nc[nH]c2nc[nH]c12` here?
Answer: 13.8%

Question: For `CCN(Cc1ccccc1)c1ccc(/C=C2\COc3ccccc3C2=O)cc1`, which growth is on record?
Answer: 78.3%

Same assay, conditions: 10 µM unless noted

Question: With `COc1ccc(\C=N/N=C(N)/C(N)=N\N=C/c2ccc(OC)cc2)cc1` as the compound, how does the growth read?
Answer: 91.5%

Question: With `O=C1CCC(N2Cc3c(C#CCCCNC(=O)c4cc5c(o4)C(=O)c4ccccc4C5=O)cccc3C2=O)C(=O)N1` (stereo not given) as the compound, how does the growth read?
Answer: -1.27% (active)

Question: For `O=C(c1cccc(C(=O)c2ccc3c4c(cccc24)C(=O)N(c2ccccc2)C3=O)c1)c1ccc2c3c(cccc13)C(=O)N(c1ccccc1)C2=O`, which growth is on record?
Answer: 103%

Question: `Cn1c(=O)c2[nH]c(N/N=C/c3ccccc3Br)nc2n(C)c1=O` was tested. Which growth did it give?
Answer: 106%

Question: With `Cc1cccc(/C=C\C(=O)c2ccccc2)c1` as the compound, how does the growth read?
Answer: 98.8% and 58.7%

Question: `COc1cc(NC(N)=NCCC(C)(C)c2ccc(C(F)(F)F)cc2)ncc1C#N` was tested. Which growth did it give?
Answer: -34.6% (active)

Question: With `CN(C)C/C=C/C(=O)Nc1cc2c(Nc3ccc(F)c(Cl)c3)ncnc2cc1O[C@H]1CCOC1` as the compound, how does the growth read?
Answer: -44.7% (active)

Question: `Cn1c(=O)c2c(nc(NC3=NS(=O)(=O)c4ccccc43)n2CC(=O)N2CCc3ccccc32)n(C)c1=O` was tested. Which growth did it give?
Answer: 111%

Question: How did the growth turn out when `COc1cc(-c2csc(NC(=O)Nc3ccc(Cl)cc3)n2)cc(OC)c1OC` was run?
Answer: 2.62% (active)

Question: For `COc1ccc(Br)c2c1C(=O)CC2`, which growth is on record?
Answer: 151%

Question: `COc1ccc(NC(=O)c2sc3nc(C)c(C(=O)/C=C/c4cccc(OC)c4)cc3c2N)cc1` was tested. Which growth did it give?
Answer: 33.6%

Question: `C#Cc1cccc(Nc2ncnc3cc(OC)c(OCCCCCCC(=O)NO)cc23)c1` was tested. Which growth did it give?
Answer: 2.38% (active)

Question: For `CCOC(=O)N1CCN(CCCCl)CC1`, which growth is on record?
Answer: 85.6%

Question: How did the growth turn out when `Cc1cc2c(O)c(-c3cccc(Cl)c3)c3sc(=O)oc3c2cc1C` was run?
Answer: 23.2%

Question: With `CSc1ccc(C(=O)C[n+]2cccc(C)c2)cc1` as the compound, how does the growth read?
Answer: 102%

Question: For `O=C(CN1C(=O)NC2NC(=O)NC21)N/N=C/c1ccccc1[N+](=O)[O-]` (stereo not given), which growth is on record?
Answer: 99.2%

Question: For `OB(O)c1cccc(-c2nc3ccc4[nH]ncc4c3c3c2CCCC3)c1F`, which growth is on record?
Answer: 32.1%

Question: With `CC1=C(Nc2ccc(N3CCN(C)CC3)cc2)C(=O)c2cncnc2C1=O` as the compound, how does the growth read?
Answer: -26.6% (active)

Question: With `COc1cc(NCCCCCCCNC(C)C)c2nccc(C)c2c1` as the compound, how does the growth read?
Answer: 75.1% and 102%

Question: Which growth does the source give for `COc1ccc2nc3ccccc3c(NCCNCCO)c2c1` here?
Answer: 6.15% (active)

Question: `NC(=O)c1n[nH]n2c1nc(=O)c1c3c(sc12)CCCC3` was tested. Which growth did it give?
Answer: 99.9%

Question: For `CC(C)(C)c1ccc(Cn2cc(CSc3nc4ccccc4s3)nn2)cc1`, which growth is on record?
Answer: 93.7%

Question: `COc1ccc(S(=O)(=O)Nc2cc(/C=C\c3cc(OC)c(OC)c(OC)c3)cc(OC)c2OC)cc1` was tested. Which growth did it give?
Answer: -42.1% (active)

Question: Which growth does the source give for `Brc1ccc2[nH]cc(-c3nonc3-c3c[nH]c4ccccc34)c2c1` here?
Answer: 67.3%

Question: For `O=[N+]([O-])c1cc(S(=O)(=O)c2ccc(F)c([N+](=O)[O-])c2)ccc1F`, which growth is on record?
Answer: 59.9%

Question: For `O=C(Nc1ccc(Cl)c(Cl)c1)Nc1ccc(Cl)c([N+](=O)[O-])c1`, which growth is on record?
Answer: -39.9% (active)

Question: For `CCOCC(O)(c1ccc(Cl)cc1)c1ccc(Cl)cc1`, which growth is on record?
Answer: 106%

Question: Which growth does the source give for `CCOC(=O)CSc1ncnc2c1c(-c1ccccc1)c(-c1ccccc1)n2-c1ccc(C)cc1` here?
Answer: 55.9%

Question: How did the growth turn out when `CC(C)(C)[Si](C)(C)O[C@H]1C(=O)C=CN2CC=C[C@@H]12` was run?
Answer: 89.5% [100 µM]

Question: `O=C(c1nn(-c2ccccc2)c2c1CC(NCc1ccc(F)cc1)CC2)N1CCCCC1` (stereo not given) was tested. Which growth did it give?
Answer: 86.6%

Question: `O=C(N/N=C/c1ccc(Cl)cc1Cl)c1ccccc1Nc1cccc(C(F)(F)F)c1` was tested. Which growth did it give?
Answer: 85.7%

Question: Which growth does the source give for `O=C(O)C1CCN(S(=O)(=O)c2ccc(-c3ccccc3)cc2)CC1` here?
Answer: 45.6%

Question: How did the growth turn out when `COc1ccc2[nH]cc(C(c3cc(F)cc(F)c3)c3c[nH]c4ccc(OC)cc34)c2c1` was run?
Answer: 131%

Question: Which growth does the source give for `CN1CC[C@@H](c2c(O)cc(O)c3c(=O)cc(-c4ccccc4Cl)oc23)[C@@H](O)C1` here?
Answer: -29.1% (active)

Question: Which growth does the source give for `COc1cc(-c2c3c(nc4c2c(C)nn4-c2ccccc2)-c2ccccc2C(=O)C3=O)cc(OC)c1OC` here?
Answer: 68.8%

Question: Which growth does the source give for `Cc1ccc(C(C)C)cc1C(=O)C[n+]1ccccc1` here?
Answer: 115%

Same assay, conditions: 50 µM

Question: `S=c1nc[nH]c2nc[nH]c12` was tested. Which growth did it give?
Answer: 12.6%

Same assay, conditions: 100 µM

Question: How did the growth turn out when `CCN(Cc1ccccc1)c1ccc(/C=C2\COc3ccccc3C2=O)cc1` was run?
Answer: 8.32% (active)
